Structures are written as SMILES. Records with an inconclusive call do not appear. Where a call stands in place of a potency, no number is given. A number with no mark means an inactive call. Activity calls are given as the source filed them. The call rests on the fitted dose curve; in most records, active means well fitted cell-killing curve with a large enough effect in the repeat runs; inconclusive means weak or mixed curves, or effect the other way; inactive means flat fitted curve, though single readings scatter.

The nature of the experiment: qHTS RealTime-Glo MT Cell Viability Assay in HepG2 cells - 0 hour (AID 1224889). Further: nearly all actives have a fitted effect of over 50% in size. Conditions: RealTime-Glo luminescence; series mostly up to 76.8 µM. The source says:
U.S. Tox21 Program National Center for Advancing Translational Sciences [NCATS] NIH Chemical Genomics Center [NCGC] U.S. Environmental Protection Agency [EPA] National Institutes of Environmental Health Sciences [NIEHS] National Toxicology Program [NTP] U.S. Food and Drug Administration [FDA] Tox21 Assay Overview: Measure of cell viability is critical in the cell-base assay. Analysis of cell viability is necessary for the characterization of cell responses to cytotoxic drugs and environmental stress. A RealTime-Glo MT Cell Viability Assay to monitor cell viability in real time of continues cell culture during 40 hours of compound treatment was used to screen Tox21 10K library compounds in HepG2 cells. The RealTime-Glo MT Cell Viability Assay is a nonlytic, homogeneous, bioluminescent method to measure cell viability in real time using a simple, plate-based method. The assay involves adding NanoLuc luciferase and a cell-permeant prosubstrate to cells in culture. Viable cells reduce the proprietary prosubstrate to generate a substrate for NanoLuc luciferase. This substrate diffuses from cells into the surrounding culture medium, where it is rapidly used by the NanoLuc Enzyme to produce a luminescent signal. The signal correlates with the number of viable cells, making the assay well suited for cytotoxicity studies.
Tox21 Assay Protocol Summary: The mixture of HepG2 cell suspension and reagents were dispensed at 600cells/6 ul/well in 1536-well tissue culture treated black solid bottom plates using a Multidrop dispenser. After the assay plates were incubated at a 37 C/5% CO2 incubator for 5 hours, 23 nL of compounds dissolved in DMSO, positive and negative controls was transferred to the assay plate by a pintool work station. The plates were incubated at 37 C for 40 hours. The luminescence intensity were measured at 0h, 8h, 16h, 24h, 32h and 40h time points using ViewLux plate reader during compound treatment.
For orientation: Quantitative high-throughput screening tests each substance at several concentrations.
Consider `Cc1ccc(O)cn1`, for which the Potency entry was “inactive”. Still for that read-out and setting: the same measure for `CCOCOCC`: “inactive”; for `c1ccc2c(c1)CCC2`: “inactive”; for `CCOC(=O)N1CCC(=C2c3ccc(Cl)cc3CCc3cccnc32)CC1`: “inactive”. As to `OCCCc1cccnc1`, the Potency result is “inactive”. Turning to `O=S(=O)(O)c1cc(S(=O)(=O)O)c2ccc3c(S(=O)(=O)O)cc(S(=O)(=O)O)c4ccc1c2c43`, the activity change, negative = cytotoxicity was 4.18% [at 15.8 µM]. Turning to `C[C@@]12C(=O)OC(=O)[C@]1(C)C1CCC2O1`, the Potency entry is “inactive”. For `CCOC(=O)COc1ccc(C)cc1`, the Potency entry is “inactive”. Consider `CCCCNc1c(C(=O)OCC)c(C)nc2c1cnn2CC`, for which the Potency entry was “inactive”. Take `C=C(c1ccc(C(=O)O)cc1)c1cc2c(cc1C)C(C)(C)CCC2(C)C`: the Potency result is “inactive”. Regarding `CCCC(=O)OCC(COC(=O)CCC)OC(=O)CCC`, the Potency entry is “inactive”. Consider `Cc1cc(C)c(C=O)c(C)c1`, for which the Potency result is “inactive”. On to `CCOC(=O)CC(C)O` (stereo not given), for which the Potency result is “inactive”.

For `C=CC(=O)OCCN(CC)CC`, the Potency entry was “inactive”.

Take `CCOC(=O)CN`: the Potency result is “inactive”. Still for that read-out and setting: the same measure for `CCCCCCCC/C=C\CCCCCCCC(=O)OCCOC(=O)CCCCCCC/C=C\CCCCCCCC`: “inactive”; for `CCCCCCCC/C=C/CCCOC(C)=O`: “inactive”; for `C=C(C)CCCC`: “inactive”. For `CNC(=O)c1cc(Oc2ccc(NC(=O)Nc3ccc(Cl)c(C(F)(F)F)c3)cc2)ccn1`, the Potency result is “inactive”. In the case of `CCO[Si](CCCSSSSCCC[Si](OCC)(OCC)OCC)(OCC)OCC`, the Potency result is “inactive”.

In the case of `CC1(C)C(=O)N(Br)C(=O)N1Br`, the Potency entry is “inactive”.

Consider `CC(C)(C)c1n[nH]c(=O)n(N)c1=O`, for which the Potency result is “inactive”. Still for that read-out and setting: the same measure for `C=CC(=O)OCC(O)COc1ccccc1` (stereo not given): “inactive”. Still for that read-out and setting: in the case of `CC(C)c1ccccc1N` it was “inactive”. For the compound `CCN1CCN(c2cc(-c3ccc(F)cc3)c3c(n2)CCCCCC3)CC1`, the activity change, negative = cytotoxicity was 21.1% [at 15.8 µM]. In the case of `C=C/C=C/C=C/CCCCC`, the activity change, negative = cytotoxicity was -16.9% [at 15.8 µM].

With `CCN=c1cc2oc3cc(NCC)c(C)cc3c(-c3ccccc3C(=O)OCC)c-2cc1C`, the Potency result is “inactive”. For the compound `C/C=C/C(=O)C1=C(C)CCCC1(C)C`, the Potency result was “inactive”. With `C=CC(=O)OCCC#N`, the Potency result is “inactive”. With `O=C(O)CCn1c2c(c3ccccc31)C[C@H](NS(=O)(=O)c1ccc(F)cc1)CC2`, the Potency entry is “inactive”. Take `Clc1ccc(C(c2ccccc2Cl)C(Cl)Cl)cc1` (stereo not given): the Potency result is “inactive”. For `Cc1oc(-c2ccccc2)nc1CCOc1ccc(C[C@H](Nc2ccccc2C(=O)c2ccccc2)C(=O)O)cc1`, the Potency result is “inactive”. Regarding `NCCCCCCNCCCCCCN`, the Potency entry was “inactive”.

Take `CCCCCCCOC(=O)c1ccccc1C(=O)OCCCCCCC`: the Potency result was “inactive”. As for `CC1(C)C(=O)N(CO)C(=O)N1CO`, the Potency result was “inactive”. Same read-out and setting: the same measure for `CC=O`: “inactive”.

On to `COC(=O)CC(C)CCC=C(C)C` (stereo not given), for which the Potency entry is “inactive”. The same measure, in the same setting: in the case of `CCCC(C)CCC(C)=O` (stereo not given) it was “inactive”. With `CN1[C@@H]2CC[C@H]1CC(OC(=O)C(CO)c1ccccc1)C2` (stereo not given in full), the Potency entry was “inactive”. Take `CCO[Si](C)(C)OCC`: the Potency result was “inactive”.

These data come from PubChem BioAssay (Tox21).
